# Screening data as filed in PubChem BioAssay.
# Bim-Mcl-1: inhibitors of Bim peptide binding to Mcl-1, primary screen, biochemical, bead-based flow cytometry, multiplex | Induced myeloid leukemia cell differentiation protein Mcl-1 (Homo sapiens), Q07820 | Bim peptide-Mcl-1 binding | inhibition, % at 10 µM | 190,000 compounds, 0.1% hits | AID 1009, 2008; in the data active = inhibition above about 40%;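 also: 0% = no compound tracer wells and 100% = peptide blocker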
# Calpain2 inh: inhibitors of pig calpain II, primary screen, biochemical, fluorogenic peptide substrate, 1536-well. purified calpain II, 30 min. inhibition, % at 16 µM. 220,000 compounds, 0.37% hits;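 active = inhibition above about 50%, limit read from the data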
# Mcl1 Noxa PPI: Mcl-1/Noxa binding inhibitors, primary screen, biochemical, TR-FRET, 1536-well; Induced myeloid leukemia cell differentiation protein Mcl-1 (Homo sapiens), Q07820; TR-FRET Mcl-1/Noxa peptide binding, 2 h; inhibition, % at 21.7 µM; 220,000 compounds, 1.5% hits;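 active = compounds that cut the protein-peptide binding signal by more than 50% relative to plate controls in a single-dose test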;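 also: His-tagged Mcl-1 with rhodamine Noxa BH3 peptide and terbium anti-His antibody; 0% = Mcl-1 plus Noxa peptide wells and 100% = peptide-only wells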
# Mcl1 Bid PPI: Mcl-1/Bid binding inhibitors, primary screen, biochemical, TR-FRET, 1536-well; 220,000 compounds, 0.97% hits; AID 1021, 2008; TR-FRET Mcl-1/Bid-Dy647 peptide binding; inhibition, % at 21.7 µM;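 active = compounds that cut the binding signal by more than half at the single screening dose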;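 also: His-tagged Mcl-1 with europium anti-His antibody binding Bid BH3 peptide; 0% = Mcl-1 plus peptide wells and 100% = peptide-only wells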
# p47phox inh: p47phox/p22phox peptide binding inhibitors, primary screen, biochemical, uHTS, NADPH oxidase regulatory subunit | Neutrophil cytosol factor 1 (Homo sapiens), P14598 | fluorescence polarization, 2 h | inhibition, % at 24.7 µM | 220,000 compounds, 0.53% hits;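 active = inhibition above about 30%, limit read from the data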;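 also: 0% = p47phox with labelled peptide and 100% = labelled peptide alone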
# Target sequence (P14598 whole entry, looked up): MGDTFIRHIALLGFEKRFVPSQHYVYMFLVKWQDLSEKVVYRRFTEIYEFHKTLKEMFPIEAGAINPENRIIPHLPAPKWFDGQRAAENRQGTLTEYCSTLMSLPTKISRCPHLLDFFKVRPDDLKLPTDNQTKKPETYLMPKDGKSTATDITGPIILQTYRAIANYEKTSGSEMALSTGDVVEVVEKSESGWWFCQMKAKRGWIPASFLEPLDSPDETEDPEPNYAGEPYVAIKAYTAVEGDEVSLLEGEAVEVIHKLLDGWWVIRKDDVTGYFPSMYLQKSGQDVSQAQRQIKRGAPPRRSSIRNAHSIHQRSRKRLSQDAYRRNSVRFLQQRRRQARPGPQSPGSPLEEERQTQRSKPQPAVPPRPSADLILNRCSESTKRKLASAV
# 14-3-3 Bad inh: inhibitors of 14-3-3 zeta/Bad binding, primary screen, biochemical, TR-FRET, bovine 14-3-3 zeta; 14-3-3 protein zeta/delta (Bos taurus), P63103; TR-FRET 14-3-3zeta/Dy647-pBad peptide displacement, 1 h; AID 781, 2007; inhibition, % at 21.7 µM; 220,000 compounds, 0.71% hits;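 active = inhibition above about 70%, limit read from the data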;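 also: 0% = full 14-3-3 plus peptide FRET controls and 100% = background without 14-3-3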
# Target sequence (P63103 whole entry, looked up): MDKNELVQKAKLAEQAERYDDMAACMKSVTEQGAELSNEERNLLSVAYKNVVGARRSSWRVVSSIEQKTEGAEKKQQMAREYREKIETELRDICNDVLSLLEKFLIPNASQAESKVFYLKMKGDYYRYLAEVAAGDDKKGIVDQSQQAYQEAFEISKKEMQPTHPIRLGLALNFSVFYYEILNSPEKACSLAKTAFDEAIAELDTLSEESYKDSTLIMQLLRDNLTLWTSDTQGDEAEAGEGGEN
# Numbers without * were called inactive; / = no result given. Compounds with a hit are over-represented: about 3.4% of the library has one in this group of screens.
SMILES,Bim-Mcl-1,Calpain2 inh,Mcl1 Noxa PPI,Mcl1 Bid PPI,p47phox inh,14-3-3 Bad inh
Cc1ccc(OC(=O)C(C)c2cccc(C(=O)c3ccccc3)c2)cc1 (stereo unspecified),-4.0,12.3,12.0,-6.1,31.4*,13.5
N#C/C(=C(O)\C=C\c1ccccc1)c1nc2ccccc2[nH]1,/,-63.1,67.3*,49.9,8.9,25.6
O=C(Nc1ccc(N2CCOCC2)cc1)c1ccc(S(=O)(=O)N2CCCCC2)cc1,-4.0,-6.0,-1.5,-37.9,36.9*,-5.0
COc1ccc(/C=C(\C#N)C(=O)OCC(=O)Nc2ccc(-c3nc4ccc(C)cc4s3)cc2)cc1,0.0,-134.5,3.5,6.0,-60.2,6.9
CC1CCCCN1Cc1cnc(Cl)s1 (stereo unspecified),-2.0,58.5*,9.0,-28.0,2.8,19.6
Cc1ccc(-n2c3nc(=O)n(C)c(=O)c-3cc3ccccc32)cc1,/,-313.1,-3.8,43.6,-3.5,44.9
Cc1ccccc1Cn1c(=O)n(CCC(=O)NCc2ccc3c(c2)OCO3)c(=O)c2ccccc21,2.0,20.0,-4.8,45.4,37.1*,8.6
COc1ccc2c(c1)c(=O)oc1cc(O)ccc12,0.0,-47.0,6.0,-10.2,-1.7,3.7
Cc1cc2nc(C3CCN(C(=S)NCCCOC(C)C)CC3)[nH]c2cc1C,1.0,-17.1,-15.0,-34.6,-4.4,-19.0
C=CCNC(=S)N/N=C/c1ccc(C)c([N+](=O)[O-])c1,-3.0,51.6*,13.7,-77.3,-1.7,-1.9
CCSc1nc2ccccc2n1CC(=O)O,-4.0,-13.5,22.2,-1.8,-11.0,-6.9
O=C(CO/N=C/c1ccc(OC(F)F)cc1)NC1CCCCCC1,-2.0,33.9,8.8,16.7,2.1,7.4
CC(C)N(Cc1nc(-c2ccccc2)no1)C(=O)c1ccc(Cl)cc1,-3.0,21.1,-1.9,16.9,58.7*,-6.5
CC(=O)N1CC23C=CC(CC2CC12CCCCCC2)O3 (stereo unspecified),-1.0,15.9,8.1,-14.4,-1.6,-11.2
CCNc1nc(NCC)nc(OCCOC(=O)Nc2ccccc2)n1,2.0,-7.0,-7.6,-7.5,-3.1,7.4
CC(C)Cn1c(N)c(C(=O)COC(=O)/C=C/c2cccs2)c(=O)n(C)c1=O,/,52.9*,-18.9,-15.2,-6.4,-1.4
Cc1cccc(OCCCSc2nc3ccc(C)cc3[nH]2)c1,-8.0,71.4*,29.8,11.9,-8.7,20.3
CCNc1ccc(Br)cc(C(=O)/C=C/c2ccc(Cl)cc2Cl)c1=O,-1.0,-104.5,95.6*,29.3,-9.9,61.0
COc1ccc(OC)c(NC(=O)COC(=O)/C=C/c2ccc(Cl)cc2)c1,-4.0,1.2,1.9,-0.2,-5.4,5.8
CCOC(=O)C1CCCN(C(=O)CSCc2ccccc2)C1 (stereo unspecified),-2.0,-5.7,-2.2,-6.9,-7.0,83.6*
O=C(Cc1c(F)cccc1Cl)Nc1ccon1,0.0,19.0,2.9,82.6*,-44.9,-5.4
CNc1nn(-c2cccc(Cl)c2)nc1N,-6.0,2.1,-65.6,95.7*,-60.8,-5.4
COc1ccc(N2CCN(C(c3cc(OC)ccc3OC)c3nnnn3CC3CCCO3)CC2)cc1 (stereo unspecified),-1.0,-14.6,59.8*,15.1,1.1,51.2
C=CCNc1nc(N2CCCC2)nc2ccccc12,-1.0,-27.2,32.8,5.2,4.8,9.4
O=C(N/N=C\c1c(O)ccc2ccccc12)c1ccc(Cn2cccn2)o1,0.0,-181.1,51.3*,-70.2,-13.8,-17.8
SMILES,Bim-Mcl-1,Calpain2 inh,Mcl1 Noxa PPI,Mcl1 Bid PPI,p47phox inh,14-3-3 Bad inh
CC1CCCN(Cc2cnc(Cl)s2)C1 (stereo unspecified),-2.0,40.4,-14.6,-37.3,-1.4,8.0
COCCCNC(=O)/C=C/c1ccc(Cl)cc1Cl,-3.0,-16.9,-8.8,-9.8,-22.2,-11.9
O=C(N/C=C/n1cnc2cc(C(F)(F)F)ccc21)c1ccccc1,-2.0,40.9,6.3,11.9,-1.9,8.8
O=C(COC(=O)C12CC3CC(CC(Br)(C3)C1)C2)Nc1cccnc1Cl,-1.0,37.1,5.9,-7.7,-5.1,-6.4
COc1ccc(CN2CCN(C(=O)CC(C)C)CC2)c(OC)c1OC,-1.0,-5.0,5.6,30.0,3.1,73.0*
NC(=O)CCC(NC(=O)c1ccc(Cl)cc1)C(=O)O (stereo unspecified),3.0,0.7,-9.9,4.1,/,0.9
Cc1ccc(-c2noc(-c3ccno3)n2)cc1,/,-18.6,4.7,-14.9,-14.0,3.2
CN(CCN(C)C(C)(C)C)C(=O)C(c1ccccc1)c1ccccc1,/,7.0,21.5,74.5*,-6.5,51.8
Oc1cccc(C=NCc2ccccc2)c1O,-1.0,-57.4,22.8,-9.6,-10.0,-10.7
CCCCCCOc1ccc(/C(C)=N/NC2=NCCN2)cc1[N+](=O)[O-],0.0,17.4,29.9,-16.4,51.4*,-60.6
CNC(=S)Nc1sc2c(c1C(=O)OC)CCC2,-2.0,11.6,75.0*,-113.5,3.6,-4.0
CCc1ccc(S(=O)(=O)NCCc2cn3ccc(C)cc3n2)s1,-1.0,5.0,16.1,-45.9,2.1,-2.5
Cc1cc(C)c(O)c(N)c1,-2.0,-30.9,15.5,-78.7,-4.0,-10.1
CCn1c(SCCN2CCCCC2)nnc1-c1ccc(S(=O)(=O)N2CCOCC2)cc1,-3.0,-45.3,26.7,25.8,-4.5,74.6*
O=C(Oc1ccccc1)c1cccc2cccnc12,-1.0,18.3,-24.7,-27.0,99.2*,13.9
C#CCOCCOCCOCCNc1nc(N2CCOCC2)nc(N2CCN(C(=O)Cn3cc(CCCN=C(N)N)nn3)CC2)n1,0.0,-3.7,16.9,8.4,-0.7,19.8
Nc1nc(COc2ccc3ccccc3c2)cs1,-5.0,-13.0,23.4,-15.5,-3.9,-0.8
c1ccc2c(c1)oc1c(NCC3CCCO3)ncnc12 (stereo unspecified),-3.0,-11.2,25.0,10.6,-8.4,47.9
COc1ccc(CNC(=O)c2noc(C)c2[N+](=O)[O-])cc1,-2.0,-14.3,13.8,-14.9,33.0*,-2.7
O=C(NC(NC(=S)Nc1cc(Cl)ccc1Cl)C(Cl)(Cl)Cl)c1ccco1 (stereo unspecified),-8.0,26.1,6.0,3.5,-38.4,-14.0
